# From PubChem BioAssay (NCATS)
# Records with an inconclusive call do not appear. Entries that show only a call come without a potency. Calls of active or inactive are those of the source. Calls come from the whole dose curve; as a rule, active = well fitted curve in the direction sought with a large enough effect; inconclusive = small, poorly fitted or top-dose-only effect, or another doubt; inactive = no such curve, though single readings can be large; an effect the other way counts as inactive or inconclusive.
# How the values were obtained:
# [1] = Cell Viability - LYMP2-005 (AID 967); settings: LYMP2-005 lymphoblastoid cell viability; series mostly up to 92.2 µM
# Procedure, shortened: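 Steps: seed 2500 LYMP2-005 cells/well, incubate 5 h at 37 C, add compound, incubate 24 h at 37 C, add CellTiter-Glo, wait 30 min at RT, read luminescence. Concentration-response data fitted to Hill equation for AC50.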
# [2] = Cell Viability - LYMP2-009 (AID 968); settings: LYMP2-009 lymphoblastoid cell viability; series mostly up to 92.2 µM; note: nearly all actives have a fitted effect of over 55% in size
# [3] = Cell Viability - LYMP2-011 (AID 969); settings: LYMP2-011 lymphoblastoid cells viability; series mostly up to 92.2 µM; note: nearly all actives have a fitted effect of over 60% in size; note: potency is the fitted concentration of half-maximal effect
# Procedure, shortened: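 2500 cells/well in complete medium, compound-treated 24 h at 37 C. Viability read as intracellular ATP by CellTiter-Glo luminescence after 30 min at room temperature. AC50 from Hill fits of qHTS concentration-response data.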
# [4] = Cell Viability - LYMP2-013 (AID 970); settings: LYMP2-013 lymphoblastoid cells viability; series mostly up to 92.2 µM; note: nearly all actives have a fitted effect of over 55% in size; note: potency is the fitted concentration of half-maximal effect
# Procedure, shortened: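 Human lymphoblastoid LYMP2-013 cells, 2500/well, treated 24 h at 37 C in complete medium; viability as intracellular ATP by CellTiter-Glo luminescence after 30 min. AC50 from Hill fits of qHTS concentration-response.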
# [5] = Cell Viability - LYMP2-015 (AID 971); settings: LYMP2-015 lymphoblastoid cell viability; series mostly up to 92.2 µM; note: nearly all actives have a fitted effect of over 55% in size; note: potency is the fitted concentration of half-maximal effect
# Procedure, shortened: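 LYMP2-015 human lymphoblastoid cells (2500/well) in complete medium, compound-treated 24 h at 37 C; viability read as cellular ATP by CellTiter-Glo luminescence after 30 min at room temperature. AC50 from Hill-equation fits of qHTS concentration-response data.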
# [6] = Cell Viability - LYMP2-017 (AID 972); settings: LYMP2-017 lymphoblastoid cell viability; series mostly up to 92.2 µM; note: nearly all actives have a fitted effect of over 55% in size; note: potency is the fitted concentration of half-maximal effect
# Procedure, shortened: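 LYMP2-017 human lymphoblastoid cells (2500/well) settled 5 hr at 37 C, then exposed to compound 24 hr at 37 C in complete medium. Viability taken as intracellular ATP by CellTiter-Glo luminescence after 30 min at RT; AC50 from Hill fits.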
# [7] = Cell Viability - LYMP2-019 (AID 973); settings: LYMP2-019 lymphoblastoid cell line viability; series mostly up to 92.2 µM; note: nearly all actives have a fitted effect of over 55% in size; note: potency is the fitted concentration of half-maximal effect
# Procedure, shortened: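 Human lymphoblastoid LYMP2-019 cells (2500/well) preincubated 5 h at 37 C, then treated 24 h at 37 C in complete medium. Viability by CellTiter-Glo ATP luminescence after 30 min at room temperature; AC50 from Hill fits.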
# [8] = Cell Viability - LYMP2-021 (AID 974); settings: LYMP2-021 lymphoblastoid cells viability; series mostly up to 92.2 µM; note: potency is the fitted concentration of half-maximal effect
# Procedure, shortened: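 Human lymphoblastoid LYMP2-021 cells, 2500/well in complete medium, treated 24 hours at 37 C. Intracellular ATP by CellTiter-Glo luminescence (30 min, RT); AC50 from Hill fits of concentration-response.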
# [9] = Cell Viability - LYMP2-023 (AID 975); settings: LYMP2-023 lymphoblastoid cell viability; series mostly up to 92.2 µM; note: nearly all actives have a fitted effect of over 55% in size; note: potency is the fitted concentration of half-maximal effect
# Procedure, shortened: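 LYMP2-023 human lymphoblastoid cells, 2500/well, preincubated 5 hr at 37 C, then compound-treated 24 hr at 37 C in complete medium. CellTiter-Glo luminescence (ATP) after 30 min at room temperature; AC50 from Hill-equation fits; tetraoctylammonium bromide positive control.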
Structure (SMILES),outcome [1],Potency [2],Potency [3],Potency [4],Potency [5],Potency [6],Potency [7],Potency [8],Potency [9]
COC(=O)CC#N,inactive,inactive,inactive,inactive,inactive,inactive,inactive,inactive,inactive
Cc1ccc(Cl)cc1N,,inactive,inactive,inactive,inactive,inactive,inactive,inactive,inactive
NC(N)=S,inactive,,inactive,inactive,inactive,inactive,inactive,inactive,inactive
Cc1cccc2cccnc12,inactive,inactive,inactive,inactive,inactive,inactive,inactive,,inactive
CN(C)CCCNCCCN,inactive,,inactive,inactive,inactive,inactive,inactive,inactive,inactive
O=C(O[C@@H](C(=O)O)[C@@H](OC(=O)c1ccccc1)C(=O)O)c1ccccc1,inactive,inactive,inactive,inactive,inactive,inactive,inactive,,inactive
CC(=C/C=C/C(C)=C/C=C/C=C(C)/C=C/C=C(C)/C=C/C(=O)O)/C=C/C(=O)O,inactive,inactive,inactive,,inactive,inactive,inactive,inactive,inactive
O=C(O)c1ccccc1[N+](=O)[O-],inactive,inactive,,inactive,inactive,inactive,inactive,inactive,inactive
c1ccc(Nc2ccccc2)cc1,inactive,,inactive,inactive,inactive,inactive,inactive,inactive,inactive
OC1CCCC1,,inactive,inactive,inactive,inactive,inactive,inactive,inactive,inactive
NC=O,inactive,,inactive,inactive,inactive,inactive,inactive,inactive,inactive
Cc1ccc(C(=O)O)cc1,inactive,inactive,inactive,inactive,inactive,inactive,inactive,inactive,inactive
CCCCC/C=C/C=C/C=O,,,39.8 µM (active),50.1 µM (active),31.6 µM (active),31.6 µM (active),50.1 µM (active),39.8 µM (active),50.1 µM (active)
c1ccc2c(c1)Oc1ccccc1S2,inactive,inactive,inactive,inactive,inactive,inactive,inactive,,inactive
COC(=O)c1ccccc1,inactive,inactive,inactive,inactive,inactive,inactive,inactive,,inactive
O=C(O)c1cc(Cl)cc(Cl)c1,,inactive,inactive,inactive,inactive,inactive,inactive,inactive,inactive
CC(=O)OC(C)=O,inactive,inactive,inactive,inactive,inactive,inactive,inactive,inactive,inactive
C1COC1,inactive,inactive,inactive,inactive,inactive,inactive,inactive,inactive,inactive

Structure (SMILES),outcome [1],Potency [2],Potency [3],Potency [4],Potency [5],Potency [6],Potency [7],Potency [8],Potency [9]
Cc1ccccc1C(N)=O,,inactive,inactive,inactive,inactive,inactive,inactive,inactive,inactive
C1CCOC1,inactive,,inactive,inactive,inactive,inactive,inactive,inactive,inactive
O=C(O)CCSSCCC(=O)O,inactive,inactive,inactive,inactive,inactive,inactive,inactive,inactive,inactive
ON=C1CCCCC1,inactive,,inactive,inactive,,inactive,inactive,inactive,inactive
C=CCn1c(=O)n(CC=C)c(=O)n(CC=C)c1=O,inactive,inactive,,inactive,inactive,inactive,inactive,inactive,inactive
COc1cccc2sc(N)nc12,inactive,inactive,inactive,inactive,inactive,inactive,inactive,inactive,inactive
CCCOCC(C)OCC(C)O (stereo unspecified),inactive,inactive,inactive,,inactive,inactive,inactive,inactive,inactive
Fc1ccccc1,inactive,inactive,inactive,inactive,inactive,inactive,inactive,inactive,inactive
Nc1nc(CC(=O)O)cs1,inactive,inactive,inactive,inactive,inactive,inactive,inactive,inactive,inactive
CCC(C)O (stereo unspecified),inactive,,inactive,inactive,inactive,inactive,inactive,inactive,inactive
CSc1ccc(C=O)cc1,inactive,inactive,inactive,inactive,inactive,inactive,inactive,inactive,inactive
CC(C)=CCC/C(C)=C/C=O,inactive,inactive,inactive,inactive,inactive,inactive,inactive,inactive,inactive
CC(C)(C)c1ccc(OCC2CO2)cc1 (stereo unspecified),inactive,,inactive,,inactive,inactive,inactive,,inactive
Nc1nc2ccccc2[nH]1,,inactive,inactive,inactive,inactive,inactive,inactive,inactive,inactive
Oc1c(Cl)ccc(Cl)c1Cl,inactive,inactive,inactive,inactive,inactive,inactive,inactive,inactive,inactive
CNC(=O)c1ccccc1,inactive,inactive,inactive,,inactive,inactive,inactive,inactive,inactive
Nc1c(Cl)cc(Cl)cc1Cl,inactive,inactive,inactive,inactive,inactive,inactive,inactive,inactive,inactive
ClC/C=C/CCl,inactive,inactive,inactive,inactive,inactive,inactive,,inactive,inactive
